Measurements: PubChem BioAssay (NCATS)
Inconclusive results are not listed. Calls of active or inactive are those of the source. Calls come from the whole dose curve; as a rule, active = well fitted inhibition curve with a large enough effect; inconclusive = small, poorly fitted or top-dose-only effect; inactive = flat fitted curve, though single readings scatter.
% is set by controls: 0 for no effect and ±100 for the full control effect; potency is the fitted concentration of half-maximal effect.

Each compound was assayed on astro (assay: Drug repurposing screens with cells derived from glioblastoma tumor samples (AID 1345199; note: nearly all actives have a fitted effect of over 40% in size)). Conditions: viability, ATP luminescence, 48 h; series mostly up to 45.9 µM; activity, negative = cell killing: at the top concentration.
Experimental: CD133+ cells were isolated from GBM patient biopsies and cultured as neurospheres. Neurospheres from four patients were used to screen the NCATS pharmaceutical collection (NPC) library of approved drugs and bioactive compounds. […] The neurospheres were incubated with drugs for 48 hours in 1536-well format, then assayed with an ATP content cell viability assay. […] These hits were cherry picked to confirm activity in the four original GBM lines screened plus three other slower growing GMB lines (unable to yield enough cells for a full primary screen). Variable activities of the confirmed primary hits in the different GBM patient lines were observed. The patient line 206 responded to the greatest number of compounds and line 923 responded to the least amount of active compounds.
With `CCCCNc1c(C(=O)OCC)c(C)nc2c1cnn2CC` the “activity, negative = cell killing” value was -18.1% (inactive). For `CN1CCN(CC(=O)N2c3ccccc3C(=O)Nc3cccnc32)CC1`, the “activity, negative = cell killing” value was -6.87% (inactive). In the case of `CC(C)(C)c1ccc(C(=O)CCCN2CCC(OC(c3ccccc3)c3ccccc3)CC2)cc1`, the Potency is reported as 12.6 µM (active). `CN(C)CC/C=C1\c2ccccc2COc2ccccc21` was tested, and the “activity, negative = cell killing” value was -29.4% (inactive). In the case of `c1cnc(N2CCN(Cc3ccc4c(c3)OCO4)CC2)nc1`, the “activity, negative = cell killing” value is reported as -7.06% (inactive). With `C[C@H](CS)C(=O)N1CCC[C@H]1C(=O)O` the “activity, negative = cell killing” value was -14.9% (inactive). `C=CCc1ccccc1OCC(O)CNC(C)C` (stereo not given) was tested, and the “activity, negative = cell killing” value was -24.4% (inactive). For `CCN(CC)CC(=O)Nc1c(C)cccc1C`, the “activity, negative = cell killing” value was -19.8% (inactive). For `FC(F)(F)c1ccccc1-n1ccnc1`, the “activity, negative = cell killing” value was -12.6% (inactive). In the case of `C#CCN(C)CCCOc1ccc(Cl)cc1Cl`, the “activity, negative = cell killing” value is reported as -5.09% (inactive). `NC(Cc1ccc(Cl)cc1)C(=O)O` (stereo not given) was tested, and the “activity, negative = cell killing” value was -11.9% (inactive). `C[C@]12CCC(=O)C=C1CC[C@@H]1[C@@H]2C(=O)C[C@@]2(C)[C@H]1CC[C@]2(O)C(=O)CO` was tested, and the “activity, negative = cell killing” value was -10.1% (inactive). In the case of `COCCOC(=O)C1=C(C)NC(C)=C(C(=O)OC(C)C)C1c1cccc([N+](=O)[O-])c1` (stereo not given), the “activity, negative = cell killing” value is reported as -19.2% (inactive). With `COc1ccc(CN(CCN(C)C)c2ccccn2)cc1` the “activity, negative = cell killing” value was -14.8% (inactive). In the case of `Cc1nnc(SCC2=C(C(=O)O)N3C(=O)[C@@H](NC(=O)Cn4cnnn4)[C@H]3SC2)s1`, the “activity, negative = cell killing” value is reported as -10.3% (inactive). In the case of `NC1=NCC2c3ccccc3Cc3ccccc3N12` (stereo not given), the “activity, negative = cell killing” value is reported as -23.2% (inactive). `CN1C[C@H](C(=O)N[C@]2(C)O[C@@]3(O)[C@@H]4CCCN4C(=O)[C@H](Cc4ccccc4)N3C2=O)C[C@@H]2c3cccc4[nH]cc(c34)C[C@H]21` was tested, and the “activity, negative = cell killing” value was -24.2% (inactive). In the case of `COC(=O)[C@H]1[C@H]2C[C@@H]3c4[nH]c5cc(OC)ccc5c4CCN3C[C@H]2C[C@@H](OC(=O)c2cc(OC)c(OC)c(OC)c2)[C@@H]1OC`, the “activity, negative = cell killing” value is reported as -28.7% (inactive). In the case of `NC(=O)c1cn(Cc2c(F)cccc2F)nn1`, the “activity, negative = cell killing” value is reported as -1.8% (inactive). For `CCN(CC)CCNC(=O)c1cc(S(C)(=O)=O)ccc1OC`, the “activity, negative = cell killing” value was -11.9% [at 21.2 µM] (inactive). In the case of `CN(C)CC[C@@H](c1ccc(Br)cc1)c1ccccn1`, the “activity, negative = cell killing” value is reported as -21.4% (inactive). For `CN(C(=O)CCCOc1ccc2[nH]c(=O)ccc2c1)C1CCCCC1`, the “activity, negative = cell killing” value was -29.5% (inactive). In the case of `CC(C)[N+](C)(CCOC(=O)C1c2ccccc2Oc2ccccc21)C(C)C`, the “activity, negative = cell killing” value is reported as -7.77% (inactive). `CC(=O)Oc1cc(C(C)C)c(OCCN(C)C)cc1C` was tested, and the “activity, negative = cell killing” value was -0.115% [at 21.2 µM] (inactive). In the case of `Cc1ccc(S(=O)(=O)NC(=O)NN2CCCCCC2)cc1`, the “activity, negative = cell killing” value is reported as -0.811% (inactive). `COc1ccc(CCN(C)CCCC(C#N)(c2cc(OC)c(OC)c(OC)c2)C(C)C)cc1OC` (stereo not given) was tested, and the “activity, negative = cell killing” value was -14.2% (inactive). In the case of `CCN(CC)CCNC(=O)c1ccc(NC(C)=O)cc1`, the “activity, negative = cell killing” value is reported as -0.0199% (inactive). In the case of `C[N+](C)(C)CCCCCCCCCC[N+](C)(C)C`, the “activity, negative = cell killing” value is reported as -11.3% (inactive). With `OC(CCN1CCCCC1)(c1ccccc1)C1CCCCC1` (stereo not given) the “activity, negative = cell killing” value was -20.7% (inactive). `NCCCNCCSP(=O)(O)O` was tested, and the “activity, negative = cell killing” value was -5.67% (inactive). For `C[C@]12CC[C@@H]3c4ccc(O)cc4C[C@@H](CCCCCCCCCS(=O)CCCC(F)(F)C(F)(F)F)[C@H]3[C@@H]1CC[C@@H]2O` (stereo not given in full), the “activity, negative = cell killing” value was -0.603% (inactive). For `OCCN1CCN(CC/C=C2/c3ccccc3Sc3ccc(C(F)(F)F)cc32)CC1`, the Potency was 31.6 µM (active). `CC(=O)[C@@]1(O)CC[C@H]2[C@@H]3CCC4=CC(=O)CC[C@]4(C)[C@H]3CC[C@@]21C` was tested, and the “activity, negative = cell killing” value was -15.4% (inactive). `C[C@@H](O)[C@H]1C(=O)N2C(C(=O)O)=C(SCCN=CN)C[C@H]12` was tested, and the “activity, negative = cell killing” value was -2.86% [at 21.2 µM] (inactive). With `CC(=O)[C@]1(O)Cc2c(O)c3c(c(O)c2[C@@H](O[C@H]2C[C@H](N)[C@H](O)[C@H](C)O2)C1)C(=O)c1ccccc1C3=O` the Potency was 0.398 µM (active). For `CCCOc1ccccc1-c1nc2n[nH]nc2c(=O)[nH]1`, the “activity, negative = cell killing” value was -11.2% (inactive). For `Nc1c2c(nc3ccccc13)CCCC2O` (stereo not given), the “activity, negative = cell killing” value was -3.76% (inactive). `CC(C)NCC(O)c1cc(O)cc(O)c1` (stereo not given) was tested, and the “activity, negative = cell killing” value was -16.3% (inactive). With `CN=C(NC#N)NCCSCc1nc[nH]c1C` the “activity, negative = cell killing” value was 10.4% (inactive). `CCCCOCCOCCOCc1cc2c(cc1CCC)OCO2` was tested, and the Potency was “inactive”.
